D2 ag-1: agonists of human D2 dopamine receptor; activation, % at 2 µM; HEK293 T-REx D2 cells, calcium flux agonist mode; 340,000 tested, 0.53% active; P14416;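 active = activation over 3 SD above normal in the single-dose calcium agonist read, cut at about 30% in these data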; note: 0% is about no effect
Target sequence (P14416 whole entry, looked up): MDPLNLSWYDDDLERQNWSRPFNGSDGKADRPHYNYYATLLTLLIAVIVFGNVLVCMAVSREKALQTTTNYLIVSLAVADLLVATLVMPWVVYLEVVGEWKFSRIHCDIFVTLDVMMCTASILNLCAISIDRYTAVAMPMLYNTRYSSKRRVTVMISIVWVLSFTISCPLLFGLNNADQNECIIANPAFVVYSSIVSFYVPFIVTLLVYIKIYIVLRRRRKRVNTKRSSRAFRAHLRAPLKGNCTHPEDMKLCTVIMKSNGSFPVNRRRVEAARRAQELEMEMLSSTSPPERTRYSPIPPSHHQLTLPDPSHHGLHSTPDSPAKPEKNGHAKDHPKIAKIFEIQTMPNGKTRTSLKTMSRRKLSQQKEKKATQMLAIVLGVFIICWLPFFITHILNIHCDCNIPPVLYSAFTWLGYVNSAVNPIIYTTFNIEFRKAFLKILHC
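Agonism is scored from calcium flux in a force-coupled, inducible HEK293 cell line expressing D2, read kinetically for 180 s after compound addition against dopamine controls.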
D2 ag-2: human D2 receptor agonism in beta-arrestin assay. AID 624465. activation, % (test concentration not listed). 360,000 tested, 0.084% active. DiscoveRx PathHunter D2 beta-arrestin, luminescence, 90 min; 100% = 57 uM dopamine signal; in the data active = activation above about 40%; inconclusive = between about 15% and that limit
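DiscoveRx PathHunter D2 beta-arrestin cells (2,100/well) attached overnight, then compound-stimulated 90 min at 37 C in HBSS/10 mM HEPES/0.1% Tween-20 buffer; beta-galactosidase complementation read by luminescence after 1 h at ambient temperature. Dopamine 57 uM final (EC100) as control.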
D2 antagonist: antagonizes the human D2 dopamine receptor. P14416. HEK293 TREx D2 cells, calcium flux, dopamine EC80. inhibition, % at 10 µM. 340,000 tested, 2% active; in the data active = inhibition above about 30%; inactive = below that, where a call was filed; note: 0% is about no effect
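Compounds are added to dye-loaded, induced HEK293 T-REx cells coupled to calcium release via D2; after a 3 min kinetic read an EC80 dopamine stimulus is given and fluorescence is recorded for 3 more min.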
D2 PAM-1: D2 dopamine receptor (human) potentiation; P14416; HEK293 T-REx D2, calcium flux, EC20 dopamine potentiation; potentiation, % at 10 µM; 340,000 tested, 0.34% active; AID 485347;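 active = potentiation over 3 SD above the plate norm, cut at about 30% in these data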; note: 0% is about no effect
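Tetracycline-induced Hek293 Trex D2 cells, force-coupled to calcium, loaded with no-wash calcium dye. Compound added with 180 s kinetic read for agonism, then EC20 dopamine and a further 180 s read for potentiation.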
D2 PAM-2: human D2 receptor positive allosteric modulation | 360,000 tested, 0.23% active | potentiation, % (no concentration beside the values) | DiscoveRx D2 beta-arrestin cells, luminescence, 90 min; 100% = 57 uM dopamine signal | AID 624464 | P14416; in the data active = potentiation above about 50%; inconclusive = mostly about 30% to 49%
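D2 cells co-treated with compound plus 50 nM dopamine (EC20) for 90 min at 37 deg C to detect potentiation. Beta-arrestin recruitment was read as enzyme-fragment luminescence after 1 h at ambient temperature. Full response was set by 57 uM dopamine.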
Starred values were filed as active, the others as inactive; ? = inconclusive; · = no result shown; ! = a repeat was not active. Shown are actives, neighbours in structure and some others; about 2.4% of the full set was active somewhere.

SMILES	D2 ag-1	D2 ag-2	D2 antagonist	D2 PAM-1	D2 PAM-2
CCS(=O)(=O)N1CCCC(C(=O)NC2CCCCC2C)C1 (configuration not stated)	0	-2	9	-5	-4
Cc1c(NC(=O)COC(=O)Cc2ccc(Br)cc2)c(=O)n(-c2ccccc2)n1C	0	-1	-9	7	-14
O=c1oc(-c2ccco2)nc2ccccc12	1	-2	36*	6	3
COc1ccc(C(=O)C2CCCN(Cc3cn[nH]c3-c3ccc(F)cc3)C2)cc1OC (configuration not stated)	0	2	6	4	-19
Cc1cccc(CNC(=O)C2CCC(=O)N(C3CC3)C2)c1 (configuration not stated)	0	-1	0	52*	-4
COc1ccc(C)cc1NC(=O)c1ccccc1N(C)S(=O)(=O)c1ccccc1	-1	-4	3	-2	0
Cc1noc(C)c1S(=O)(=O)N1CCC(C(=O)NCCC2=CCCCC2)CC1	0	-3	-24	-1	-12
COC(=O)C1CSC2c3ccccc3C(=O)N12 (configuration not stated)	·	-4	·	·	-10
CCC(C(=O)Nc1cc(OC)c(NC(=O)c2ccccc2)cc1OC)c1ccccc1 (configuration not stated)	-1	1	42*	16	-3
CCc1noc(C)c1C(=O)NNC(=O)c1cc(OC)c(OC)c(OC)c1	0	1	-10	-1	-6
CCCN1CCC(NC(=O)Nc2cc(Cl)ccc2OC)CC1	1	-19	85*	-39	4
CCOC(=O)c1ccc(N2C(=O)CC(NC3CCN(C(=O)c4ccc(F)cc4)CC3)C2=O)cc1 (configuration not stated)	0	-2	-6	1	-13
CC(C)c1ccccc1OCC(=O)N(C)CC(=O)Nc1ccc(F)cc1	0	-3	56*	-22	-46
COCCn1c(-c2ccc(NC(C)=O)cc2)nc2c1c(=O)[nH]c(=O)n2CC(C)C	0	-2	31*	0	-3
Cc1cc(NS(=O)(=O)c2ccc(NC(=O)c3ccc([N+](=O)[O-])c(Cl)c3)cc2)no1	·	-2	·	·	12
CN(Cc1cccc(C(F)(F)F)c1)C(=O)C1CCC(=O)N(CC2CCCCC2)C1 (configuration not stated)	-1	-2	31*	-1	-10
O=C(CNC(=O)c1cccs1)N=Nc1c(O)[nH]c2ccc(Br)cc12	0	-4	-10	-1	-15
O=C(c1ccco1)N1N=C(c2cccs2)CC1c1ccc(F)cc1 (configuration not stated)	1	-2	-24	3	-22
NC(=O)c1ccsc1NC(=O)CN1C(=O)NC2(CCCCC2)C1=O	0	2	-4	-7	-2
Cc1ccc(S(N)(=O)=O)c(C)c1N1CCCC1=O	0	-7	-5	30*	-4
O=C(O)c1cc(-c2ccccc2)nc2ccccc12	-1	-7	40*!	0	-4
CC(C)CN1CCC(=O)N([C@H](CSc2ccc(Br)cc2)Cc2ccccc2)CC1	0	2	36*	-10	-9
O=C(O)c1cc(/C=C/C(=O)c2cc(F)ccc2O)c2c(c1)COCO2	2	-5	-15	10	-21
Cc1noc(C)c1S(=O)(=O)N1CCN(c2ccc([N+](=O)[O-])cc2)CC1	0	0	2	-9	-8
Cc1cccc(NC(=S)N(CCCN2CCOCC2)Cc2ccccn2)c1	1	-3	40*	-6	-12
O=Cc1c(C(=O)O)n(CC(=O)O)c2ccccc12	2	13	-14	2	69*
